In PubChem BioAssay (NCI):
This is part of a sample that, as a whole, favours compounds with a hit. Of some 83,000 tested, about 20% had one in any assay.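 48-hour exposure, single concentration, 96-well plates; percent growth endpoint where 0 means no net growth. Active: below 10.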 Values without a mark were called inactive. Activity calls are given as the source filed them.

Assays:
Experiment in all cases: NCI-60 one-dose screen, 48 h (100 = growth as untreated, 0 = no growth, -100 = all killed)
NCI-H23 lung = conditions: 10 µM unless noted
NCI-H226 lung = conditions: 10 µM unless noted
HOP-62 NSCLC = conditions: 10 µM unless noted
NCI-H460 lung = conditions: 10 µM unless noted
HOP-92 NSCLC = conditions: 10 µM
NCI-H522 lung = conditions: 10 µM unless noted
A549/ATCC NSCLC = conditions: 10 µM unless noted
786-0 renal = conditions: 10 µM unless noted
COLO 205 colon = conditions: 10 µM unless noted
DU-145 prostate = conditions: 10 µM unless noted
K-562 leukemia = conditions: 10 µM unless noted
MALME-3M melanoma = conditions: 10 µM unless noted
MDA-MB-231 breast = conditions: 10 µM unless noted
SF-268 CNS = conditions: 10 µM unless noted
SF-295 CNS = conditions: 10 µM unless noted
SF-539 CNS = conditions: 10 µM unless noted
UACC-257 melanoma = conditions: 10 µM unless noted
RXF 393 renal = conditions: 10 µM unless noted
M14 melanoma = conditions: 10 µM unless noted

Compound	growth (NCI-H23 lung)	growth (NCI-H226 lung)	growth (HOP-62 NSCLC)	growth (NCI-H460 lung)	growth (HOP-92 NSCLC)	growth (NCI-H522 lung)	growth (A549/ATCC NSCLC)	growth (786-0 renal)	growth (COLO 205 colon)	growth (DU-145 prostate)	growth (K-562 leukemia)	growth (MALME-3M melanoma)	growth (MDA-MB-231 breast)	growth (SF-268 CNS)	growth (SF-295 CNS)	growth (SF-539 CNS)	growth (UACC-257 melanoma)	growth (RXF 393 renal)	growth (M14 melanoma)
COc1cccc(O)c1/C=C(/C)c1ccc2c(OC)cccc2[o+]1	103%	105%	92.5%	109%	104%	98.5%	107%	101%	117%	111%	95.6%	96.8%	101%	100%	99.1%	93.2%	118%		
COc1cc(-c2nn(C(C)(C)C)cc2-c2ccnc(NCCCNS(=O)(=O)c3ccc(F)cc3)n2)ccc1Cl	82.3%	72%	71.9%	84.2%	70.4%		50.2%	76.3%	96.1%	74.1%	40.2%	86.1%	60.1%	58%	80.5%	91.2%	93.3%	8.65% (active)	93.3%
CS(=O)(=O)Nc1cc(-c2ccc3ncc(C#N)c(NCc4ccccc4)c3c2)cnc1Cl	0.346% (active)	-9.59% (active)	2.7% (active)	3.01% (active)	-16.8% (active)		7.72% (active)	0.0627% (active)	6.54% (active)	8.12% (active)	9.74% (active)	-38.7% (active)	-51.8% (active)	-4.76% (active)	-32.3% (active)	-42.6% (active)	1.36% (active)	-46.6% (active)	-9.52% (active)
CCCn1cnc2c(c1=N)C(c1ccc(Cl)cc1)c1sc3c(CC)cccc3c1O2 (stereo unspecified)	19.2%	57.7%	31.1%	7.5% (active)		-25.7% (active)	30.4%	30%	-14.3% (active)	13.7%	11.3%	55.6%	30.8%	45.4%	-12.8% (active)	-19.7% (active)	83.9%	-22.5% (active)	2.63% (active)
